# Most compounds without a hit are left out; they make up all but 21% or so of the library.
# Cycloheximide cs – counter-screen hit for Shiga toxin inhibitors, cycloheximide. 300,000 compounds, 12% hits. cell reporter, cycloheximide protein synthesis inhibition counterscreen. AID 2314. max response, %; in the data active = max response mostly above about 13%, no sharp cut-off; inactive = mostly below about 14%; note: read at 38.3 µM for the half of the compounds with a filed dose; 0% is about no effect
# Sm TGR inh – inhibitors of Schistosoma mansoni thioredoxin glutathione reductase; Q962Y6; purified TGR, DTNB reduction, TNB absorbance 405 nm; Potency, µM (doses to about 114 µM), inactives show at the highest dose activity change, negative = inhibition, most hits filed as inhibitors; 360,000 compounds, 3% hits; AID 485364; note: potency is the fitted concentration of half-maximal effect; % is set by controls: 0 for no effect and ±100 for the full control effect; nearly all actives have a fitted effect of over 60% in size
#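 Kinetic colorimetric format: TGR-catalysed, NADPH-driven DTNB reduction monitored via TNB absorbance. Enzyme dispensed at 20 nM; compound exposure 15 min at room temperature before reaction start.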
# Pf growth 96h – P. falciparum growth inhibition at 96 hour, primary screen for plastid delayed-death inhibitors; P. falciparum luciferase reporter growth, 96 h; Potency, µM (titrated, usually from 28.7 µM), for the others: top-dose activity change, negative = inhibition, actives largely listed as inhibitors; 320,000 compounds, 6.9% hits; AID 504834; note: potency is the fitted concentration of half-maximal effect; % is set by controls: 0 for no effect and ±100 for the full control effect
#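 Two parasite generations (96 h, 37 C, 5% CO2) of compound exposure in infected erythrocytes (0.05% parasitemia, 2% hematocrit). Luciferase-reporter P. falciparum; decreased luminescence indicates inhibited growth, aimed at apicoplast-acting delayed death.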
# NS1 inh – inhibitors of influenza NS1 protein function | Potency, µM (titrated, usually from 46.1 µM), without a hit: top-dose activity, positive = more growth | 270,000 compounds, 0.4% hits; calls by dose curve; note: potency is the fitted concentration of half-maximal effect; actives are rising curves; nearly all actives have a fitted effect of over 50% in size
#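 Read-out: OD600 growth recovery of NS1-expressing budding yeast. Cells grown overnight at 30C in -URA glucose medium, washed, resuspended and diluted 1:100 in 2% galactose assay medium, pH 6.0. Same strain lacking NS1 served as positive control.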
# Shiga inhibitor – inhibitors of Shiga toxin in Vero cells; Vero cells, Shiga toxin protein synthesis inhibition reporter; inhibition, % at 38.7 µM; 290,000 compounds, 9.2% hits; AID 2315; in the data active = inhibition mostly above about 28%, no sharp cut-off; inactive = mostly below about 43%; note: 0% is about no effect
# Pf growth 48h – inhibits P. falciparum growth in the first generation, 48 h | 310,000 compounds, 5.9% hits | Potency, µM (titrated, usually from 28.7 µM), for inactives: top-dose activity change, negative = inhibition, actives largely listed as inhibitors | AID 504832 | P. falciparum luciferase growth in erythrocytes, 48 h; note: potency is the fitted concentration of half-maximal effect; % is set by controls: 0 for no effect and ±100 for the full control effect
#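 Erythrocytes infected with P. falciparum carrying an integrated firefly luciferase reporter (2% hematocrit, 0.1% parasitemia final) were exposed to compounds in RPMI 1640 with 0.5% Albumax at 37 C, 5% CO2. Growth inhibition was scored as reduced luminescence.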
# Starred values were filed as active, the others as inactive; u = inconclusive; x = no result given; [ ] = dose if it differs, or a comment. Unless noted, calls come from the whole dose curve; as a rule, active = well fitted curve in the direction sought with a large enough effect; inconclusive = small, poorly fitted or top-dose-only effect, or another doubt; inactive = no such curve, though single readings can be large; an effect the other way counts as inactive or inconclusive.
SMILES,Cycloheximide cs,Sm TGR inh,Pf growth 96h,NS1 inh,Shiga inhibitor,Pf growth 48h
CC1(c2ccccc2)CC(C)(C)N(C(=O)CSc2nnc(N)s2)c2ccccc21 (stereo not drawn),-6,-4%,5.2µM*,-8%,-10,u
N#Cc1cnc2cc(-c3ccccc3)nn2c1N,18*,-4%,21%,3%,29,49%
O=C(Nc1cccs1)Nc1ccc(F)cc1F,20*,0%,u,2%,37,65%
Cc1ccc2c(Cl)cc(Cl)c(OCC(=O)OCC(=O)Nc3ccc(C#N)cc3)c2n1,0,0%,-16%,-7%,10,6%
CCN(CC)CCN1C(=O)C(=O)/C(=C(/O)c2ccc(OC)cc2)C1c1cccs1 (stereo not drawn),58*,45µM*,0%,u,67*,u
Cc1csc(C(=O)O)c1NC(=O)c1c(Cl)cccc1Cl,-2,-36%,-6%,-5%,-4,u
COc1ccc2oc(-c3ccc(NC(=O)c4ccc(Cl)cc4Cl)cc3)nc2c1,x,5%,x,x,x,x
CCC1CCCCN1CC(O)Cn1c2ccccc2n2c(=O)cc(C)c(C#N)c12 (stereo not drawn),-5,7%,4.7µM*,9%,-12,u
Cc1ccc(-c2nc(CS(=O)(=O)CC(=O)N3CCN(c4cccc(C)c4C)CC3)c(C)o2)cc1,x,-15%,x,x,x,x
CCCCC/C=C\C/C=C\C/C=C\C/C=C\CCCC(=O)O,x,18µM*,-1%,x,x,u
Cc1ccc(C)c(CN2C(=O)C(O)(c3c[nH]c4ccccc34)c3ccccc32)c1 (stereo not drawn),x,-11%,x,x,x,x
COc1ccc(-n2cnc3cc(C(=O)N4CCOCC4)ccc32)cc1,56*,-9%,7%,-5%,45*,7%
COC(=O)C1=C(c2ccc(C(C)=O)cc2)C[C@@H]2CC[C@H]1N2C(=O)N1CCC(O)(c2ccc(Cl)cc2)CC1,x,-4%,u,x,x,10µM*
CC(NC(=O)c1ccccc1)(C(=O)O)C(=O)O,x,x,x,2%,x,x
CCOc1ccc(/C(O)=C2/C(=O)C(=O)N(CCOCCO)C2c2ccccc2)cc1 (stereo not drawn),18*,3%,30%,13%,21,15%
COC(=O)C1=C(c2ccc(C(C)=O)cc2)C[C@@H]2CC[C@H]1N2C(=O)NC1CC1,x,u,14%,x,x,-5%
CCCc1nc2sc3c(=O)n(N)cnc3c2c2c1CCCC2,-3,-8%,-22%,1%,7,1%
COc1ccc(CNC(=O)C(Cc2ccccc2)NS(=O)(=O)c2ccc3c(c2)CCN3C(C)=O)cc1 (stereo not drawn),x,-8%,x,x,x,x
CCOc1ccc(C(C(=O)NC2CCCC2)N(CCCO)C(=O)c2ccc(-c3ccccc3)[nH]2)cc1 (stereo not drawn),12,u,11%,x,60*,u
COc1cccc(NC(=O)/C(C#N)=C/c2c(C)n(Cc3ccc(Cl)cc3)c3ccccc23)c1,x,0%,x,x,x,x
COc1cc([C@@H]2c3cc4c(cc3[C@H](O)[C@H]3COC(=O)[C@H]23)OCO4)cc(OC)c1OC,-3,2%,1.1µM*,-2%,-16,15µM*
Cc1cc(C)c2oc(-c3ccc(NC(=O)c4cc(Br)ccc4Cl)cc3)nc2c1,x,-10%,x,x,x,x
O=C(c1ccc2c3n(nc2c1)-c1ccc(Cl)cc1CO3)N1CCCCC1,46*,0%,292%,-76%,70*,266%
CS(=O)(=O)c1ccc([C@@H](O)[C@@H](COC(=O)CN)NC(=O)C(Cl)Cl)cc1,x,x,1.9µM*,x,x,u
CC(=O)c1ccc(NC(=O)CN2C(=O)CCC2=O)cc1,1,x,11%,5%,19,1%
SMILES,Cycloheximide cs,Sm TGR inh,Pf growth 96h,NS1 inh,Shiga inhibitor,Pf growth 48h
CCNC(=S)N/N=C(\C)c1ccc(Cl)s1,-2,-12%,u,-33%,-16,u
CSc1ccccc1C(=O)N1CCOCC1,-3,-29%,2%,2%,-9,9%
COc1ccc(-c2ccc3nnc(SCC(N)=O)n3n2)cc1,7,7%,0%,x,18,15%
CCC(OC(=O)c1cccs1)C(=O)NCc1ccco1 (stereo not drawn),3,56µM*,x,17%,2,-5%
Cc1cc2nc(-c3ccccn3)c(-c3ccccn3)nc2cc1C,18*,13%,67%,-6%,30,65%
CC(C(=O)NCCCn1ccnc1)(c1ccccc1)c1ccccc1,-4,3%,-13%,-2%,-9,-30%
COC(=O)c1ccc(=O)n(CC(=O)c2ccc(Cl)cc2)c1,6,x,41%,-2%,28,21%
O=C1CCS/C(=N\N=C\c2ccc(Cl)cc2Cl)N1,16*,-7%,-6%,0%,24,-3%
O=C(CCc1ccc(S(=O)(=O)NCCc2ccccc2)cc1)NCc1ccco1,-1,45µM*,-9%,0%,15,-20%
CCCC[C@@H](NC(=O)[C@@H](Cc1cn(C(=O)OC)c2ccccc12)NC(=O)[C@H](CC(C)(C)C)NC(=O)N1[C@H](C)CCC[C@@H]1C)C(=O)O,5,x,x,x,-7,x
CC(C)NS(=O)(=O)c1ccc(CCC(=O)NCc2ccncc2)cc1,-2,5%,3%,5%,-14,0%
O=C(/C=C/c1cccc([N+](=O)[O-])c1)N1CCOCC1,-1,-7%,-19%,9%,4,25%
COc1ccc(C(=O)OCC(=O)c2ccc[nH]2)cc1,x,-16%,219%,x,x,273%
CCC(OC(=O)c1ccco1)C(=O)NCc1ccco1 (stereo not drawn),-1,0%,-2%,-8%,7,-8%
O=C(NC1CCCC1)C(c1ccncc1)N(Cc1ccco1)C(=O)c1ccc(-c2ccccc2)[nH]1 (stereo not drawn),7,28µM*,67%[5.75 µM],x,33,u
Cc1cc(C)c2oc(-c3ccc(Cl)c(NC(=O)c4ccc(C#N)cc4F)c3)nc2c1,48*,-23%,1%,0%,39*,u
CCOC(=O)C1=C(CN2CCN(CCC#N)CC2)NC(=O)NC1c1ccc2c(c1)OCO2 (stereo not drawn),2,7%,13%,x,1,-17%
CC(CNC(=O)c1csc2c1CCCCC2)c1ccccc1 (stereo not drawn),x,-1%,x,x,x,x
CC(=O)/C(=N\Nc1ccc(Cl)cc1)Sc1nnc(-c2ccccc2)n1-c1ccccc1,-6,-3%,15µM*,0%,-12,-22%
O=C(c1ccccc1)N1CCN(C2c3cccc4cccc(c34)C2NS(=O)(=O)c2ccccc2)CC1 (stereo not drawn),-3,-1%,4.1µM*,u,-31,6.6µM*
O=C1CSC(=Nc2ccc(O)cc2)N1,-2,10%,0%,6%,-8,2%[0.00184 µM]
CC(=O)Nc1ccc(S(=O)(=O)N(C)CC(=O)OCC(=O)c2cc(C)n(-c3ccc4c(c3)OCO4)c2C)cc1,-2,-3%,7%,u,-8,9%
CCCc1ccc2oc(C(=O)N3CCN(CCC(N)=O)CC3)c(C)c2c1,8,u,u,4%,14,2%
CCc1ccc(-n2c(=O)c3c4c(sc3n(CC(=O)NC(C)CC)c2=O)CCCC4)cc1 (stereo not drawn),x,-3%,x,x,x,x
CSc1ccccc1NC(=O)Cn1nc([N+](=O)[O-])cc1C,3,-7%,0.19µM*,x,-7,20%
